Consider 3 molecules from ChEMBL document CHEMBL2218924, “A broad activity screen in support of a chemogenomic map for kinase signalling research and drug discovery” (Biochem J, 2013).

Assay [1] has as its target T1, Tyrosine-protein kinase Mer (Homo sapiens) (UniProt Q12866).
T1 sequence (whole entry): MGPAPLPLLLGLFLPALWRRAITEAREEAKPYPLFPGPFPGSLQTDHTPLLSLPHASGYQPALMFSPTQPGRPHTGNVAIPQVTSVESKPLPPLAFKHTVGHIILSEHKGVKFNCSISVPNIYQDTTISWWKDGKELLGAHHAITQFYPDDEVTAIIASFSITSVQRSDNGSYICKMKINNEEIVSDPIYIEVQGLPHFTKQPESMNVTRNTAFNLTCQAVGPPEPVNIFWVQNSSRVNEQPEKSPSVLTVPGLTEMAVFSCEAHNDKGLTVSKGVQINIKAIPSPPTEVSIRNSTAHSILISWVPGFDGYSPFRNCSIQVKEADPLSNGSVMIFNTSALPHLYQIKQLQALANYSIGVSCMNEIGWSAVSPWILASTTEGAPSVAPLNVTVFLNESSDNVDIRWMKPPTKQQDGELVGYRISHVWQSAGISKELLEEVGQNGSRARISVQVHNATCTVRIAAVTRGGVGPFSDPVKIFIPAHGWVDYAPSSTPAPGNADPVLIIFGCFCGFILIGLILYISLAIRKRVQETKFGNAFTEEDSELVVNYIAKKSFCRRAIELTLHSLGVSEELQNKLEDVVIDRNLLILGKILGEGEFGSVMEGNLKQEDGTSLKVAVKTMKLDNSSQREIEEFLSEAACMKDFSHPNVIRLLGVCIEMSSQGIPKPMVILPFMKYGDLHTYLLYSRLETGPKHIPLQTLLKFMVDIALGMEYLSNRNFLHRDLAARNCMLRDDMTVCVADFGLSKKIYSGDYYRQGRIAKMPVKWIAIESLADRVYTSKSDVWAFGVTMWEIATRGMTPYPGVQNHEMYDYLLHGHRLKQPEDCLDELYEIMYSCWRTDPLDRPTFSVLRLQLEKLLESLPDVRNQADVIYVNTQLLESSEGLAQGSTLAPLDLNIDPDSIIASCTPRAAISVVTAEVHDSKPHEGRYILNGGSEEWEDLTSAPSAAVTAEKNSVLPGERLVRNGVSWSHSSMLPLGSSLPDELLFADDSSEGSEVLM
The note with it: at 1 µM.

Assay [2] addresses T1, Tyrosine-protein kinase Mer (Homo sapiens). The note with it: at 10 µM.
Assay [3] concerns the target Hepatocyte growth factor receptor (Homo sapiens) (UniProt P08581). The note with it: at 1 µM.
Assay [4] shares this target. The conditions noted are these: at 10 µM.
In assay [5] the target is MAP kinase-interacting serine/threonine-protein kinase 2 (Homo sapiens) (UniProt Q9HBH9). The note with it: at 1 µM.
Chain of MAP kinase-interacting serine/threonine-protein kinase 2 (Homo sapiens) (Q9HBH9 whole entry, looked up): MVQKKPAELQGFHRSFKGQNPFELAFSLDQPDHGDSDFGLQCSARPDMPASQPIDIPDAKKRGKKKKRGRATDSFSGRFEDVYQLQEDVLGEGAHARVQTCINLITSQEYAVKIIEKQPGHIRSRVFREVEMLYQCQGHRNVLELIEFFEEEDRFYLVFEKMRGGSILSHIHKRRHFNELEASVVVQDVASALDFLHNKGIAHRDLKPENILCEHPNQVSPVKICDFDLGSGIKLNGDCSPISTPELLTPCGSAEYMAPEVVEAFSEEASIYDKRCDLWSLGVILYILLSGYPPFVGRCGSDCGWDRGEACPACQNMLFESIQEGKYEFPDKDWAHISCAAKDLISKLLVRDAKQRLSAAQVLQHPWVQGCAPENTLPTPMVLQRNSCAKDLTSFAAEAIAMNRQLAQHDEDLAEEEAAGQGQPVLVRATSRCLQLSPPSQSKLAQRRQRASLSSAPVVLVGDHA
Assay [6] has the same target. The conditions noted are these: at 10 µM.
The target in assay [7] is T2, Muscle, skeletal receptor tyrosine-protein kinase (Homo sapiens) (UniProt O15146).
T2 sequence (whole entry): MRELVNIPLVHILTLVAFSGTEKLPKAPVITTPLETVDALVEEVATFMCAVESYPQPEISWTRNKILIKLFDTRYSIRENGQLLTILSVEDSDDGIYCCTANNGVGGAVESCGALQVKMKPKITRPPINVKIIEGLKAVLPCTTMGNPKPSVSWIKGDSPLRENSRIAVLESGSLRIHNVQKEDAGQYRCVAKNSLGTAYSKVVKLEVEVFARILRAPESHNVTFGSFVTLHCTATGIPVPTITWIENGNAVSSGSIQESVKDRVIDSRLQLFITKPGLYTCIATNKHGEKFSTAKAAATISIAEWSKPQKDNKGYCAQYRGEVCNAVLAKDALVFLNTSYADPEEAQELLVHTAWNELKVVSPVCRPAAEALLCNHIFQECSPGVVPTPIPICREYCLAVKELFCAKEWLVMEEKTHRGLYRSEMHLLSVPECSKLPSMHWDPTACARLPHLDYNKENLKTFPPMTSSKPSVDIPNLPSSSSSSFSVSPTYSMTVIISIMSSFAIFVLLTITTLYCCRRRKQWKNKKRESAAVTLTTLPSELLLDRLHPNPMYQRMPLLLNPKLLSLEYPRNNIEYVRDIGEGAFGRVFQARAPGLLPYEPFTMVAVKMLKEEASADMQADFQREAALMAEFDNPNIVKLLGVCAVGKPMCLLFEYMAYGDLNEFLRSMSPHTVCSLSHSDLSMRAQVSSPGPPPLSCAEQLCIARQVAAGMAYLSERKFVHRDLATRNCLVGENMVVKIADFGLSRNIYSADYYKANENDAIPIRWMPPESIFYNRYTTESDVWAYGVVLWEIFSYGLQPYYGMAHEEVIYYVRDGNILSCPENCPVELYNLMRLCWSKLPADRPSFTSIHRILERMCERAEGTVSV
The note with it: at 1 µM.

The target of assay [8] is T2, Muscle, skeletal receptor tyrosine-protein kinase (Homo sapiens). The conditions noted are these: at 10 µM.
Assay [9] has as its target T3, Serine/threonine-protein kinase Nek11 (Homo sapiens) (UniProt Q8NG66).
T3 sequence (whole entry): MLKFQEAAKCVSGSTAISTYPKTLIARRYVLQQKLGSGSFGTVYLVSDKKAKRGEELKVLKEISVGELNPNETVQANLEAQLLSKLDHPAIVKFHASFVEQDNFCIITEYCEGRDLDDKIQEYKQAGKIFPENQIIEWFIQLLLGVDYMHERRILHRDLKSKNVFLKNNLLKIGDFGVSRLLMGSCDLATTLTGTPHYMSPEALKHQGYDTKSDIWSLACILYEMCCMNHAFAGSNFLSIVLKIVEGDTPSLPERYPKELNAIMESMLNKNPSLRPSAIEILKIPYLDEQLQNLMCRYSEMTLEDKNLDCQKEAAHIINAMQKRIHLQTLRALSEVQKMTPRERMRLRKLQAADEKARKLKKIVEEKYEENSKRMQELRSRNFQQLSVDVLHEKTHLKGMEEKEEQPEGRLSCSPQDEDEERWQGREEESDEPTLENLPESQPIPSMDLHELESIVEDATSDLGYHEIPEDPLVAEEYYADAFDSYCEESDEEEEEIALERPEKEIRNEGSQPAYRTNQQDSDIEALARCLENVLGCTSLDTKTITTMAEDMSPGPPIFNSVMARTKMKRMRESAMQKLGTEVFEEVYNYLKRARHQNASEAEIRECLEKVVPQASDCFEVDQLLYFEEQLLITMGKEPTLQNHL
The note with it: at 1 µM.

Assay [10] has as its target T3, Serine/threonine-protein kinase Nek11 (Homo sapiens). The note with it: at 10 µM.
For assay [11], the target named is T4, Serine/threonine-protein kinase Nek2 (Homo sapiens) (UniProt P51955).
T4 sequence (whole entry): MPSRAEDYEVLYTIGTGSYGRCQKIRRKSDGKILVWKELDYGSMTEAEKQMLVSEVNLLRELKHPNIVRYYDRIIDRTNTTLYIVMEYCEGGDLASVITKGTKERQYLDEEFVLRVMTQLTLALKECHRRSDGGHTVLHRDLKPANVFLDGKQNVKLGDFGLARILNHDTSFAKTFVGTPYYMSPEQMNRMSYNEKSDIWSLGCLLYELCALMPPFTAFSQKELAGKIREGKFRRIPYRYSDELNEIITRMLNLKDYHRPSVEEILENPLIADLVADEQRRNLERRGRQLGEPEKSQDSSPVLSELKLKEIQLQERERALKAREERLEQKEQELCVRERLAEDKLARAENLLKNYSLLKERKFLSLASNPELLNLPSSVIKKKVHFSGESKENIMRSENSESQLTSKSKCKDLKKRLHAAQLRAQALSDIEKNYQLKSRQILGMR
The note with it: at 1 µM.

Assay [12] deals with T4, Serine/threonine-protein kinase Nek2 (Homo sapiens). The note with it: at 10 µM.
Assay [13] addresses T5, Serine/threonine-protein kinase Nek3 (Homo sapiens) (UniProt P51956).
T5 sequence (whole entry): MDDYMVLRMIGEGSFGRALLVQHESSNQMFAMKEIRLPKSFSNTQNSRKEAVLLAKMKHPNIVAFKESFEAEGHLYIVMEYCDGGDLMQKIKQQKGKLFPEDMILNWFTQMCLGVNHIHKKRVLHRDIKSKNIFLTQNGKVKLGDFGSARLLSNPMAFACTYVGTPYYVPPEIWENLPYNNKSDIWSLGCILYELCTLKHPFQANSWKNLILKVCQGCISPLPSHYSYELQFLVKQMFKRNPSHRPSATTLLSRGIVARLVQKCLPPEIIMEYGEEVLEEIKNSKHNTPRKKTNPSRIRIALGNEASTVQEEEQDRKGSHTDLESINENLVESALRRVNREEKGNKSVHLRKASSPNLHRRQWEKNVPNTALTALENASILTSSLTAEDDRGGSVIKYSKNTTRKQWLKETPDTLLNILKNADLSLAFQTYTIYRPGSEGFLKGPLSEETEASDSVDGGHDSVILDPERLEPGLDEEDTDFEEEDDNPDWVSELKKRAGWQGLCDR
The conditions noted are these: at 1 µM.

The target of assay [14] is Serine/threonine-protein kinase tousled-like 2 (Homo sapiens) (UniProt Q86UE8). The note with it: at 1 µM.
Chain of Serine/threonine-protein kinase tousled-like 2 (Homo sapiens) (Q86UE8 whole entry, looked up): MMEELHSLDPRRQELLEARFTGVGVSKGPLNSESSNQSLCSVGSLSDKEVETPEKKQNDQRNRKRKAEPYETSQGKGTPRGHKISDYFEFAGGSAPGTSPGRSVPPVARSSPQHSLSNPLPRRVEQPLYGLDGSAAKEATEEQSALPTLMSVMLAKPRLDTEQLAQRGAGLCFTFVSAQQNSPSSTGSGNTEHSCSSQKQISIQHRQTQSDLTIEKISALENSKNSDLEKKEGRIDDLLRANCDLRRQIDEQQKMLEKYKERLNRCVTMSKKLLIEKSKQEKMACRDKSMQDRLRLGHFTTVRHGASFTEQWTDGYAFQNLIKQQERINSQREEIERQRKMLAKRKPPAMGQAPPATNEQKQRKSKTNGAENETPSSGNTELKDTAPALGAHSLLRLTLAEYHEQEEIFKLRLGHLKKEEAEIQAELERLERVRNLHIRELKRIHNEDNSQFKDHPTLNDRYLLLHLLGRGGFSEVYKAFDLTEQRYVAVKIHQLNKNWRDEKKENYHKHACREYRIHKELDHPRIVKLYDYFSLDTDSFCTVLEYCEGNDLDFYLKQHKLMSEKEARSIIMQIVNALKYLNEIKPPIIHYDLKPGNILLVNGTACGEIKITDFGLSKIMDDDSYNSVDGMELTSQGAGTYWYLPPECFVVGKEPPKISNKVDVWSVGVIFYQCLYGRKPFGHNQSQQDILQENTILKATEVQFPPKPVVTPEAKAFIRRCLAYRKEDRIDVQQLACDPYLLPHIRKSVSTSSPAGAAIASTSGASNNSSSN
Assay [15] has the same target. The conditions noted are these: at 10 µM.
In assay [16] the target is T6, Testis-specific serine/threonine-protein kinase 1 (Homo sapiens) (UniProt Q9BXA7).
T6 sequence (whole entry): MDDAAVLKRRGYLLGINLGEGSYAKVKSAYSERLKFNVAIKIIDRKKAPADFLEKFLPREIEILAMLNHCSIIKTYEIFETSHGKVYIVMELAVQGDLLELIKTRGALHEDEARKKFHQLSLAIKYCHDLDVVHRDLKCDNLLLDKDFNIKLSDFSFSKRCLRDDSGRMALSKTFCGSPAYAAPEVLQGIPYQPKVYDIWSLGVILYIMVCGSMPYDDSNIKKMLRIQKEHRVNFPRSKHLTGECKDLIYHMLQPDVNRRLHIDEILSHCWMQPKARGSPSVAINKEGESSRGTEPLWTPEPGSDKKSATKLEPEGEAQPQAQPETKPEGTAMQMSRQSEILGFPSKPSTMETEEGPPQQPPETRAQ
The conditions noted are these: at 1 µM.

Assay [17] deals with T6, Testis-specific serine/threonine-protein kinase 1 (Homo sapiens). The conditions noted are these: at 10 µM.
The target of assay [18] is T7, Testis-specific serine/threonine-protein kinase 2 (Homo sapiens) (UniProt Q96PF2).
T7 sequence (whole entry): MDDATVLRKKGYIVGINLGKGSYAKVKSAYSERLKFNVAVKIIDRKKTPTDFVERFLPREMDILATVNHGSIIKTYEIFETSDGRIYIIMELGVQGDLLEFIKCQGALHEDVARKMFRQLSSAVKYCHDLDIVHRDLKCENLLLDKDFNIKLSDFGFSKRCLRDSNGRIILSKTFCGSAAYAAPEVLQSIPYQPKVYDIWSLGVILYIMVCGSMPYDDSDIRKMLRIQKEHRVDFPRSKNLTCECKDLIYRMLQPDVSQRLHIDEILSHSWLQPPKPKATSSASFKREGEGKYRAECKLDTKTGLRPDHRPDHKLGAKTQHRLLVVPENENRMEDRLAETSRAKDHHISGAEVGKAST
The note with it: at 1 µM.

The target of assay [19] is T7, Testis-specific serine/threonine-protein kinase 2 (Homo sapiens). The note with it: at 10 µM.

Chain of Hepatocyte growth factor receptor (Homo sapiens) (P08581 whole entry): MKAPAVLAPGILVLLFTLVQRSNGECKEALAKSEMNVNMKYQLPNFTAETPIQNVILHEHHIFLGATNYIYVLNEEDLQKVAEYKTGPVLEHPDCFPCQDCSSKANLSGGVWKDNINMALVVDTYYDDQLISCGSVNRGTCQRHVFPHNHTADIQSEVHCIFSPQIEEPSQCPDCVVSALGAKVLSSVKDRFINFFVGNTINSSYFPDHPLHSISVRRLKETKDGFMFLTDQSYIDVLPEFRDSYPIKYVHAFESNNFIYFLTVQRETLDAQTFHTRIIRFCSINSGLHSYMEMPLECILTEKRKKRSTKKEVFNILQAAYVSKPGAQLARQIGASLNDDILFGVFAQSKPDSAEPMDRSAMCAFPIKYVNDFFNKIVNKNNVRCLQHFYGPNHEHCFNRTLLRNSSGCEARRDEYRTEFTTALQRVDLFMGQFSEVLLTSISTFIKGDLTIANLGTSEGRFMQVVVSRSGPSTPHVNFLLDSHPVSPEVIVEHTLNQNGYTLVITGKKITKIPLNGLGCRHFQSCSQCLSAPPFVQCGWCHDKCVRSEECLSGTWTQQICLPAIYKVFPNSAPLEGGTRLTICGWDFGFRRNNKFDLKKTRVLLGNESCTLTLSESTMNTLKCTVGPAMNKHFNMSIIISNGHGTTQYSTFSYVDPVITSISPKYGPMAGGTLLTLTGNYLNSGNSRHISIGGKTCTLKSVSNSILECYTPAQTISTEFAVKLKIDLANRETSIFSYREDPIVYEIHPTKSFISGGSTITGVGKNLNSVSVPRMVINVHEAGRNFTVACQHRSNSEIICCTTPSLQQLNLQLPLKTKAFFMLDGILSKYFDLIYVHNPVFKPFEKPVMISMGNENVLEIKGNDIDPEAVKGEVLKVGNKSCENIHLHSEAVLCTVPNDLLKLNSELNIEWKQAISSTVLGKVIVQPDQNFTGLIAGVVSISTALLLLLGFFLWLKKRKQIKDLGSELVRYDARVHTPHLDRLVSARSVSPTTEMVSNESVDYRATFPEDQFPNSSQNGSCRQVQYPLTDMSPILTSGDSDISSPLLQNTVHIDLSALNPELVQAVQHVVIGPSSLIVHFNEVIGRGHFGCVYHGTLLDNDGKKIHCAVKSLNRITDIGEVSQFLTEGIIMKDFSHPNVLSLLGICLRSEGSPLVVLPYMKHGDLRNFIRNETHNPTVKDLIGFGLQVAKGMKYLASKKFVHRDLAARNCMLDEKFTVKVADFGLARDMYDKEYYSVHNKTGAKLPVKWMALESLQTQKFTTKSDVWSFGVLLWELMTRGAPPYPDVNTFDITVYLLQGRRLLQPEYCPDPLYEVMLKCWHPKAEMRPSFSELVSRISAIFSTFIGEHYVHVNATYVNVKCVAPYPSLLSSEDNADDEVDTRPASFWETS

What is called residual activity is the signal under treatment as a percentage of the control signal. As to `O=c1[nH]c2ccccc2n1C1CCN(Cc2ccc(-c3nc4cc5[nH]cnc5cc4nc3-c3ccccc3)cc2)CC1`, the residual activity in assay [1] is 112%; in [2] it was 51%; in [3] it was 93%; in assay [4], 88%; in assay [5], 97%; in assay [6], 67%. In addition, the residual activity was found to be 105% in [7]; 84% in assay [8]; 75% in assay [9]; 88% in assay [10]; 86% in [11]; 84% in assay [12]. Also, the residual activity came to 111% in [13]; 104% in [14]; 84% in [15]; 97% in assay [16]; 54% in assay [17]; 106% in assay [18]. In assay [19], the residual activity is 45%.

Regarding `CO[C@H]1[C@@H](OC)C[C@H](C)[C@@H](OC)C2=CC(=O)C=C(NC(=O)/C(C)=C/C=C/[C@H](OC)[C@@H](OC(N)=O)/C(C)=C/[C@@H]1C)C2=O`, the residual activity in assay [18] was 97%.

For `O=C1NC(=O)c2c1c1c3ccccc3n3c1c1c2c2ccccc2n1C1CCC3O1`, the residual activity in assay [1] turned out to be 34%; in assay [2] it was 11%; in assay [5] it was 97%; in assay [6], 95%; in assay [9], 91%; in assay [10], 87%. Also, the residual activity in assay [14] stood at 62%; in assay [15] it was 68%; in assay [16], 92%; in [17], 70%; in assay [18], 82%; in assay [19], 96%.
